# Results taken from PubChem BioAssay AID1578 (Sanford-Burnham Center for Chemical Genomics, 2009).
# “And” between values parts separate entries of the source, which are not always exact repeats. Equal values may be shown once. Out of some 290,000 compounds screened, about 3,000 (1%) were called active. Cut-off read from the data, not from the text of the source: active = inhibition mostly above about 36% (no sharp cut-off); inactive = mostly below about 34%. What follows is part of a selection rich in actives, with near analogues and random picks from the rest.
# Assay: NOD1 signaling inhibitors, primary screen, cell-based, luminescence, uHTS (AID 1578);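 note: HEK-293T reporter cells stimulated with the NOD1 agonist gamma-tri-DAP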
# Conditions: NOD1-driven NF-kB luciferase reporter cells, at 4 µM, stronger effect = higher value
row,SMILES,inhibition
1,O=C(Nc1ccncc1)c1cccn(Cc2ccccc2)c1=O,33.5% (active)
2,Cc1cccc(N2C(=O)NC(=O)C3(Cc4cc(C)ccc4N(C)C3)C2=O)c1 (centres undefined),11% (inactive)
3,O=[N+]([O-])c1ccccc1CNCCc1c[nH]c2ccccc12,-15.3% (inactive)
4,O=C1NC(=O)N(Cc2ccccc2)C(=O)/C1=C\C=C\c1ccco1,61.5% (active)
5,Cc1nc2cc(C(F)(F)F)ccc2n1C1CCN(Cc2nnnn2Cc2cccs2)CC1,-21.1% (inactive)
6,COc1cccc([C@@]2(O)CCCC[C@@H]2CN(C)C)c1,-1.9% (inactive) and 1.4% (inactive)
7,CCCCN1C(=O)/C(=C/C=C/c2ccco2)C(=O)NC1=S,-32.6% (inactive)
8,CN(C)c1ccc(/C=C/C=C2/C(=O)NC(=O)N(c3ccccc3)C2=O)cc1,80.9% (active)
9,Cc1cccc(NP(=O)(Oc2ccccc2)Oc2ccccc2)c1C,-22.3% (inactive)
10,C=C(CC1CC(O)[C@]2(C)OC3CC4OC5C[C@]6(C)O[C@]7(C)CCC8OC9C[C@]%10(C)OC%11C(C)=CC(=O)OC%11CC%10OC9C[C@@H](C)C8OC7CC6O[C@]5(C)C/C=C\C4OC3CC2O1)C(=O)O (some centres undefined),-18.2% (inactive)
11,O=[N+]([O-])c1ccc(N2CCNCC2)cc1Sc1ccccn1,-12.4% (inactive)
12,C[C@H]1CCC[C@H](O)CCCCCc2cc(O)cc(O)c2C(=O)O1,71.9% (active)
13,O=c1[nH]c(=O)n(-c2ccccc2)c(O)c1N=Nc1ccc(Br)cc1,60.1% (active)
14,C=CCn1c(O)c(C(CC)=NCc2cc(OC)cc(OC)c2)c(=O)[nH]c1=O,0.2% (inactive)
15,CN(C)CC1CSCCC1(O)c1ccccc1 (centres undefined),-5.3% (inactive)
16,C=CCn1c(O)c(C(CC)=NCCc2ccccc2)c(=O)[nH]c1=O,-24.2% (inactive)
17,COc1ccc(N=Cc2c(O)n(C)c(=O)n(C)c2=O)cc1,-13.4% (inactive)
18,O=C(/C=C/c1ccccc1)NCCc1cnc[nH]1,32.6% (active)
19,Cc1ccccc1-n1c(O)c(C=NCCN2CCOCC2)c(=O)[nH]c1=O,-5.7% (inactive)
20,Cc1ccc(N2C(=O)NC(=O)/C(=C/C=C/c3ccco3)C2=O)cc1,87.4% (active)
21,Cc1cccc(N2CCN(CCc3ccccc3)CC2)c1C,11.9% (inactive)
22,c1ccc(-c2nc(N3CCOCC3)s[n+]2-c2ccccc2)cc1,-49.7% (inactive)
23,O=Cc1cn(Cc2ccc(F)cc2)c2ccccc12,6.2% (inactive)

row,SMILES,inhibition
1,O=C(CN1CCCC1)Nc1ccc(Cl)cc1C(=O)c1ccccc1,-5.6% (inactive)
2,O=C(c1ccco1)c1cn(Cc2ccccc2Cl)c2ccccc12,19.5% (inactive)
3,O=C1CC(c2ccccc2)CC(O)=C1C=NCCN1CCN(C(=O)Cc2ccccc2)CC1 (centres undefined),8.5% (inactive)
4,COc1ccc(CC2(CCc3ccncc3)C(=O)NC(=O)NC2=O)cc1,-26.1% (inactive)
5,OC(CN1CCC(c2c[nH]c3ccccc23)CC1)C(F)(F)F (centres undefined),1.1% (inactive)
6,Cc1ccc2c(c1)C1CN(C)CCC1N2C(=S)Nc1cccnc1 (centres undefined),-34% (inactive)
7,COc1cc(CC2C(=O)N(C)C(=O)N(C)C2=O)ccc1OCc1ccccc1,-15.9% (inactive)
8,CC(C)Oc1ccc(CCN)cc1Cl,-19.6% (inactive)
9,CCOc1ccc(-n2c(O)c(N=Nc3ccc([N+](=O)[O-])cc3)c(=O)[nH]c2=O)cc1,-17.8% (inactive)
10,COC(=O)C1CN(C#N)N(c2ccc(Cl)cc2)C12c1ccccc1-c1ccccc12 (centres undefined),-10.3% (inactive)
11,O=C(Nc1ccccc1)c1cccn(Cc2ccccc2)c1=O,23% (inactive)
12,O=C1NC(=O)N(Cc2ccccc2)C(=O)/C1=C\c1ccco1,-5.6% (inactive)
13,CC(=O)c1c(O)n(-c2cccc(Cl)c2)c(=O)[nH]c1=O (tested in a mixture with another compound),1.2% (inactive)
14,Cc1ccc(-c2nc3ccccc3c(=O)n2-c2ccncc2)cc1,-34.6% (inactive)
15,CC12CC[C@H]3[C@@H](CCC4(O)C[C@H](O)CCC34/C=N/NC(=O)c3ccccc3Cl)C1(O)CCC2C1=CC(=O)OC1 (some centres undefined),3% (inactive)
16,CC(C)n1c(O)c(C2c3cc(Cl)ccc3Oc3[nH]c(=O)n(C(C)C)c(=O)c32)c(=O)[nH]c1=O (centres undefined),61.3% (active)
17,CC(C)C(=O)c1cn(Cc2ccccc2C#N)c2ccccc12,-11.1% (inactive)
18,Cc1ccc(N2C(=O)CC(=O)NC2=O)cc1,-5.6% (inactive)
19,Cc1cccn2c(NCC3CCCO3)c(C(C)C)nc12 (centres undefined),2.9% (inactive)
20,CCCCn1c(O)c(/C=C2/C=CC=N2)c(=O)[nH]c1=O,-7.3% (inactive)
21,CCCCCn1c(=O)c(C(=O)Nc2ccccn2)c(O)c2ccccc21,-4.7% (inactive)
22,Cc1cc(C)n(-c2ccc(NN=C(C#N)C#N)cc2)n1,41.2% (active)
23,COc1cc2c(cc1OC)-c1c3c(cc4c1[C@@H](C2)N(C)CC4)OCO3,-23.9% (inactive)

row,SMILES,inhibition
1,COC(=O)C1=Nc2ccccc2/C1=C\c1c(O)n(-c2ccc(OC)cc2)c(=O)[nH]c1=O,9.9% (inactive)
2,CC(=O)c1cn(Cc2ccccc2C#N)c2ccccc12,78% (active)
3,Cc1nc2cc(C(F)(F)F)ccc2n1C1CCN(Cc2nnnn2CCc2ccccc2)CC1,-27.2% (inactive)
4,CCOc1cc2c(cc1OCC)-n1cccc1C(c1ccccc1OC)NC2 (centres undefined),4.7% (inactive)
5,CCOC(=O)c1[nH]ncc1CN1CCCC(C(=O)c2cccc(Cl)c2)C1 (centres undefined),-5.2% (inactive)
6,CC[C@@]1(O)C(=O)OCc2c1cc1n(c2=O)Cc2cc3c(NC(=O)CN)cccc3nc2-1,7.7% (inactive)
7,O=[N+]([O-])c1ccc(NCc2ccc(Cl)cc2)c2ccncc12,37% (active)
8,CC12CC[C@H]3[C@@H](CCC4(O)C[C@H](O)CCC34/C=N/NC(=O)c3ccc(O)cc3)C1(O)CCC2C1=CC(=O)OC1 (some centres undefined),-7.5% (inactive)
9,Cc1c(N=Nc2c(O)n(-c3ccc(Br)cc3)c(=O)[nH]c2=O)c(=O)n(-c2ccccc2)n1C,-1.1% (inactive)
10,O=C1NC(=O)N(CCc2ccc(F)cc2)C(=O)/C1=C/C=C/c1ccccc1,42.2% (active)
11,COc1ccccc1OCCCn1cc(C(=O)c2ccco2)c2ccccc21,3.3% (inactive)
12,CCOc1ccc(C2(C#N)CC[N+](C)(C)CC2)cc1,-0.5% (inactive)
13,Cc1ccc(Cn2nc(C)c(C=O)c2Cl)cc1,-42.4% (inactive)
14,COc1ccc(CNCCc2c(C)[nH]c3ccc(OC(F)(F)F)cc23)c(OC)c1,5.5% (inactive)
15,Cc1nn(Cc2ccccc2Cl)c(Cl)c1C(=O)OCC(=O)NCc1ccco1,2.8% (inactive)
16,CC1CCC(C(C)C)C(OC(=O)Cn2c(COc3ccccc3)[n+](C)c3ccccc32)C1 (centres undefined),-12.8% (inactive)
17,CN1CCN(Cc2cc(C(C)(C)C)c(O)c(C(C)(C)C)c2)CC1,16.1% (inactive)
18,O=P(Nc1ccccc1)(Nc1ccccc1)Oc1ccccc1,-0.3% (inactive)
19,O=[N+]([O-])c1ccc(Nc2ccccc2)cc1,26.1% (inactive)
20,COc1cc2c(cc1OC)-c1c(OC)c(OC)c(OC)c3ccnc(c13)C2=O,25.5% (inactive)
21,Cc1cc(/C=C2\C(=O)NC(=O)N(C)C2=O)c(C)n1-c1ccc2c(c1)OCO2,-6.1% (inactive)
22,Cn1c(O)c(C=Nc2ccccc2-c2ccccc2)c(=O)n(C)c1=O,-12.2% (inactive)
23,CC1CCC(C(C)C)C(OC(=O)COC(=O)c2ccccc2N)C1 (centres undefined),79.2% (active)

row,SMILES,inhibition
1,CCOC(=O)CNC(=O)CNC(=O)C(Cc1ccc(N(CCCl)CCCl)cc1)NC(C)=O (centres undefined),-43.1% (inactive)
2,COc1cccc(NP(=O)(Oc2ccccc2)Oc2ccccc2)c1,-28.2% (inactive)
3,S=C(NCCc1ccccc1)NCCc1cnc[nH]1,0.7% (inactive)
4,COc1cc2c(cc1OC)[C@@H]1C(=O)c3ccc4c(c3O[C@@H]1CO2)C[C@H](C(C)C)O4,58.9% (active)
5,Cc1ccc2c(c1)CCCN2N=O,-27.4% (inactive)
6,c1ccc2c(c1)CNc1ccccc1O2,-9% (inactive)
7,CN[C@H]1C[C@H]2O[C@@](C)([C@H]1OC)n1c3ccccc3c3c4c(c5c6ccccc6n2c5c31)C(=O)NC4,1.7% (inactive)
8,COc1ccc(S(=O)(=O)NC(CC(=O)N2CCC3(CC2)OCCO3)C(C)C)cc1 (centres undefined),-3.9% (inactive)
9,COc1ccccc1N1CCN(Cc2ccccc2Cl)CC1,-17.2% (inactive)
10,Cc1cc(=O)oc2cc(OCC(=O)N3CCC(C(=O)O)(c4ccccc4)CC3)ccc12,-7.5% (inactive)
11,Cc1csc(=N)n1Cc1ccccc1,-19.9% (inactive)
12,Cc1c(N)c(C)c([N+](=O)[O-])c(C)c1[N+](=O)[O-],69.5% (active)
13,Cc1ccc(N2C(=O)NC(=O)/C(=C\C=C\c3ccco3)C2=O)cc1C,48.7% (inactive)
14,Cc1cnn(C2CCN(C)CC2)c1N,-8.2% (inactive)
15,CC(C)c1oc(=O)cc2c1[C@@H](O)[C@H]1OC(=O)[C@@]3(C)C[C@@H](O)[C@@H](O)[C@@]2(C)C13 (some centres undefined),96.2% (active)
16,CCc1ccc(N2C(=O)NC(=O)/C(=C\C=C\c3ccco3)C2=O)cc1,89.4% (active)
17,COCCOC(=O)C1=C(N)Oc2c(c(=O)oc3ccccc23)C1c1ccncc1 (centres undefined),-14.2% (inactive)
18,CCC1(OC(=O)CN)C(=O)OCc2c1cc1n(c2=O)Cc2cc3ccccc3nc2-1 (centres undefined),71.2% (active)
19,O=c1[nH]c(=O)n(Cc2ccccc2Cl)c(O)c1/C=C1/C=CC=N1,47.1% (active)
20,CCC(=NCCO)c1c(O)n(-c2ccccc2)c(=O)[nH]c1=O,11.4% (inactive)
